Test results taken from PubChem BioAssay.
Activity calls are given as the source filed them.

Experiments:
[1] = anti-His antibody binders, primary screen, artefact control for SMM control protein annotation, biochemical, small-molecule microarray, 635 nm fluorescence (AID 1128); conditions: anti-His Alexa647 antibody binding, higher = more signal;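 further: score merges feature fluorescence with signal-to-noise for each printed compound spot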
[2] = tested on: Human papillomavirus type 1a E7 protein (residues 1-88); test: HPV1a E7 small-molecule binders, primary screen, biochemical, small-molecule microarray, residues 1-88, 635 nm (AID 1129); conditions: small-molecule microarray binding, fluorescence 635 nm; higher = more signal
[3] = target: Focal adhesion kinase 1 (Homo sapiens) (UniProt Q05397); test: small-molecule microarray binders of FAK, primary screen, biochemical, 635/667 nm fluorescence, BSA, DTT (AID 1130); conditions: PTK2 binding, 635 nm fluorescence, higher = more signal;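 further: composite of spot emission at 667 nm and signal to noise over triplicate slides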
Sequence of Focal adhesion kinase 1 (Homo sapiens) (Q05397 whole entry, looked up): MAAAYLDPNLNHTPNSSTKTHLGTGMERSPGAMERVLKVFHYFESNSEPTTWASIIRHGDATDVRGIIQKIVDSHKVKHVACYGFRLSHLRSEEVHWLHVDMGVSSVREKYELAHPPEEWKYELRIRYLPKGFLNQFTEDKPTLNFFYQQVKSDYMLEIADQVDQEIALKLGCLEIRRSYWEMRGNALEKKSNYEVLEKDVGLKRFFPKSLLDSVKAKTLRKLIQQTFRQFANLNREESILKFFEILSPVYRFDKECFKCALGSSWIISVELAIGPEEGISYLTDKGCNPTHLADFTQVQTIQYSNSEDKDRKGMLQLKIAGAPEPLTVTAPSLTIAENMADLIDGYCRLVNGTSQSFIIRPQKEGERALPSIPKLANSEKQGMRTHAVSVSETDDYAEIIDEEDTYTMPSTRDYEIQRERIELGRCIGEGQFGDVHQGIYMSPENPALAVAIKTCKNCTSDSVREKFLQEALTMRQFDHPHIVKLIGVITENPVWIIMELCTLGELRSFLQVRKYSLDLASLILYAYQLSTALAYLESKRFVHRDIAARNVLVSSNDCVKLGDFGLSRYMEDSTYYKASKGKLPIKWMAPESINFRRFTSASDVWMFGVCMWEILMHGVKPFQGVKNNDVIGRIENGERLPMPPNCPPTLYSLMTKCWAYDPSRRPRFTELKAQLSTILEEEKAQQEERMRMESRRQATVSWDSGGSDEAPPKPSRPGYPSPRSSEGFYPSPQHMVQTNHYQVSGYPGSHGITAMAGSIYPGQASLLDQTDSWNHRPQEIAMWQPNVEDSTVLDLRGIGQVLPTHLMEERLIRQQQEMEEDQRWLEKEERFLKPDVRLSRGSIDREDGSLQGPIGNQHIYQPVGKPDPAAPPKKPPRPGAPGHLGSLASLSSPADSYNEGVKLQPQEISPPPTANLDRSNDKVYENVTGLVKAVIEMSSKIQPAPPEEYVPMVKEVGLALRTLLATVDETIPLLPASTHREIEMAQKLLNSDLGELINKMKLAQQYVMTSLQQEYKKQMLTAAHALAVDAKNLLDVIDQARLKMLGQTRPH

[4] = tested on: Fibrinogen (Alexa647-labelled); test: fibrinogen binders on compound microarrays, profiling panel, artefact control for SMM control-protein annotation, biochemical, small-molecule microarray, 635/667 nm fluorescence (AID 1131); conditions: fibrinogen-A647 binding fluorescence, higher = more signal;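 further: z-score merges 667 nm fluorescence with per-spot signal-to-noise over triplicate slides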
[5] = target: Follistatin (Homo sapiens) (UniProt P19883); test: follistatin binders on small-molecule microarrays, primary screen, biochemical, small-molecule microarray, 635/667 nm fluorescence (AID 1132); conditions: FST binding, 635 nm fluorescence, higher = more signal
Sequence of Follistatin (Homo sapiens) (P19883 whole entry, looked up): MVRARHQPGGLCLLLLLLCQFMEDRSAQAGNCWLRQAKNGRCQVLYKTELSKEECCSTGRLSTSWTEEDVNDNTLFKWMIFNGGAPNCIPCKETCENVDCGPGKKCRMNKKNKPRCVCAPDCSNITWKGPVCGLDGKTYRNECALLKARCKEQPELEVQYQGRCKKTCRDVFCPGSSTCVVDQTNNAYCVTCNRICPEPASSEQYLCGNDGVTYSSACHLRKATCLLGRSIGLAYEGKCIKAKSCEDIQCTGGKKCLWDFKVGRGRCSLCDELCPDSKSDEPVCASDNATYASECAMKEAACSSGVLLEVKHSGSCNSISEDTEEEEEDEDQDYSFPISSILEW

[6] = target: Fibroblast growth factor 2 (Homo sapiens) (UniProt P09038); test: FGF2 binders on small-molecule microarrays, primary screen, biochemical, small-molecule microarray, 635/667 nm fluorescence (AID 1133); conditions: small-molecule microarray binding, FGF2, fluorescence 635/667; higher = more signal
Sequence of Fibroblast growth factor 2 (Homo sapiens) (P09038 whole entry, looked up): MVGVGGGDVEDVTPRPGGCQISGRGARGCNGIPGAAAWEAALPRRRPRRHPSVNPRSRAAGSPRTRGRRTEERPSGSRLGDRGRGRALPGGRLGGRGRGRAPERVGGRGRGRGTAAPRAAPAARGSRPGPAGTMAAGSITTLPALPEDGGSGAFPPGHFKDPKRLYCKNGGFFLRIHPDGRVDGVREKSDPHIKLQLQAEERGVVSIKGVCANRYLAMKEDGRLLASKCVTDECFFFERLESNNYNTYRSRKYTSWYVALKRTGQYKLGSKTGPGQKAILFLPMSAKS

[7] = mitochondrial membrane potential change in A549 cells, profiling panel, cell-based, JC-1 fluorescence, basal, 24 h, 100 nL (AID 1138); conditions: higher = more signal;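 further: A549 lung adenocarcinoma cells under basal conditions with no added stimulus; test concentration not given here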
[8] = tested on: Lefty1; test: Lefty1 binders on small-molecule microarrays, primary screen, biochemical, small-molecule microarray, 635/667 nm fluorescence (AID 1139); conditions: small-molecule microarray binding, fluorescence 635/667; higher = more signal
[9] = tested on: wheat germ agglutinin (Triticum aestivum), Alexa647-labelled; test: wheat germ agglutinin binders on compound microarrays, profiling panel, artefact control for SMM control-protein annotation, biochemical, small-molecule microarray, 635/667 nm fluorescence (AID 1140); conditions: WGA-A647 binding, 635 nm fluorescence, higher = more signal;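 further: score merges 667 nm feature emission with signal to noise over triplicate slides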
[10] = target: Luciferin 4-monooxygenase (Photinus pyralis) (UniProt P08659); test: firefly luciferase enzyme inhibitors, primary screen, biochemical, luminescence, purified enzyme, 2006 set (AID 1141); conditions: SteadyGlo luminescence, 30 min, higher = more signal, called active from +8 up or from −8 down;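 further: cell-free assay with purified firefly luciferase at 100 ng per well in PBS; test concentration not given here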
Sequence of Luciferin 4-monooxygenase (Photinus pyralis) (P08659 whole entry, looked up): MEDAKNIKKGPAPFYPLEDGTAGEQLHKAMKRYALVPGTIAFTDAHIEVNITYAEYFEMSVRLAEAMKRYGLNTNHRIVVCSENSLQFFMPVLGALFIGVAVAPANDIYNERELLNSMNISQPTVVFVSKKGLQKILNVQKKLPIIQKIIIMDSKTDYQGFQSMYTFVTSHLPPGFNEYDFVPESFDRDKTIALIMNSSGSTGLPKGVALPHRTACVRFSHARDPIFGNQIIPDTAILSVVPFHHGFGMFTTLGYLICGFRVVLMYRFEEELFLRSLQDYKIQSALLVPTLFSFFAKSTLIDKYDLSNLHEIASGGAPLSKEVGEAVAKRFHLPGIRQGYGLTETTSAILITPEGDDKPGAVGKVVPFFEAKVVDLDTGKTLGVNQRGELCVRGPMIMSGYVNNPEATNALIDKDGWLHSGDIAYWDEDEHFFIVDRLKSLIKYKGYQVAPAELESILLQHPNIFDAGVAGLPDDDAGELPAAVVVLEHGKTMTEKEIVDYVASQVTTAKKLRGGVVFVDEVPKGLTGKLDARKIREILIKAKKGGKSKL

Compound	composite z-score [1]	composite z-score [2]	composite z-score [3]	composite z-score [4]	composite z-score [5]	composite z-score [6]	z-score [7]	composite z-score [8]	composite z-score [9]	z-score [10]
NC(=O)[C@@H]1[C@H]2C(=O)O[C@H](c3ccccc3)[C@H](c3ccccc3)N2[C@H](c2ccc(O)cc2)[C@@]12C(=O)Nc1ccc(C#CC3(O)CCCCCC3)cc12	0.6	-0.239	-0.205	-0.819	-0.0584	-0.384	-1.06	-0.502	-0.0999	-0.869 (inactive)
COC(=O)[C@@]1(Cc2ccccc2)[C@H]2c3cc(C(=O)N4CCCC4)n(Cc4nc5ccccc5[nH]4)c3C[C@H]2CN1C(=O)c1ccccc1	2.51	1.24	1.22	0.656	1.11	-0.297	1.05	-0.931	0.726	1.5 (inactive)
CC(C)(C)OC(=O)CC[C@]12N=C(c3ccc(OCCCO)cc3)O[C@H]1c1ccccc1N(CCS(=O)(=O)c1ccccc1)C2=O	1.99	1.24	0.895	0.957	1.17	0.596	0.95	0.5	1.08	-8.32 (active)
CCOC(=O)C1=CCC(c2ccc(C)cc2)N(S(=O)(=O)c2ccc(C)cc2)C1 (stereo not given)	0.403	0.939	0.335	0.258	0.523	-0.279	2.06	0.288	0.396	1.47 (inactive)
[N-]=[N+]=NCc1ccccc1C[C@]1(C(=O)O)N=C(c2ccc(OCCCO)cc2)O[C@H]1c1ccccc1N=[N+]=[N-]	0.906	1.19	0.532	0.985	1.1	0.582	-1.17	0.354	1.2	-13.8 (active)
COC(=O)[C@@]1(Cc2ccccc2)[C@H]2c3cc(C(=O)N4CCCC4)n(Cc4cccc5ccccc45)c3C[C@H]2CN1C(=O)c1ccccc1	2.46	1.17	0.971	0.51	0.184	-0.0086	1.11	-0.922	1.29	1.4 (inactive)
[N-]=[N+]=NCc1ccccc1[C@@H]1OC(c2ccc(OCCCO)cc2)=N[C@]1(Cc1ccccc1N=[N+]=[N-])C(=O)N1CCOCC1	2.12	1.27	0.536	0.857	1.31	1.66	1.28	-0.207	1.13	-1.52 (inactive)
Cc1ccc(C(C)CC(O)C2C=CC3C(=O)N(c4ccccc4)C(=O)C3N2Nc2ccc([N+](=O)[O-])cc2)o1 (stereo not given)	0.484	1.23	0.772	0.904	1.06	0.232	-0.828	-0.0023	0.646	1.45 (inactive)
C=CCN1C(=O)[C@]2(O[C@H](CCO)[C@@H]([Si](C)(C)c3ccc(OC)cc3)[C@@H]2C)c2cc(N3CCCCC3=O)ccc21	1.74	1.2	0.162	0.799	1.32	0.361	0.517	1.52	0.679	-0.117 (inactive)
C[N+](C)(C)CCCC[C@@H]1NC(=O)[C@@H]2C[C@H](C(=O)NCCCCCN)[C@H](c3cccc(OCCO)c3)N2C1=O	0.758	0.935	0.103	0.978	0.597	0.175	0.809	0.161	1.07	-1.25 (inactive)
CN1C(=O)C2C=CC(C(O)C3CCCCC3)N(Nc3ccc([N+](=O)[O-])cc3[N+](=O)[O-])C2C1=O (stereo not given)	1.08	1.25	0.622	1.02	1.07	0.0734	1.37	0.182	0.497	0.799 (inactive)
O=C1c2ccccc2[C@](Cc2ccccc2I)(C(=O)NC2CC2)[C@H](c2ccc(CO)cc2)N1C1CCCCC1	2.63	1.24	0.548	0.806	1.27	1.09	2.01	0.593	0.993	-0.912 (inactive)
CCOC(=O)[C@H]1C/C=C/C[C@H](C(=O)OCC)C(=O)O[C@H]2[C@@H](OC)O[C@H](CO)[C@@H](OC(=O)Nc3cccc(F)c3)[C@@H]2OC1=O	1.82	0.712	0.154	0.966	0.247	0.0815	-2.01	1.11	0.452	-1.14 (inactive)
CC(C)(C)OC(=O)CC[C@@]1(C(N)=O)N=C(c2ccc(OCCCO)cc2)O[C@@H]1c1ccccc1	1.27	1.13	0.754	0.971	0.136	-0.343	-0.655	-0.0503	0.178	-0.637 (inactive)
CN1C(=O)C2C=CC(C(O)c3ccc(-c4ccccc4)s3)N(N(c3ccccc3)c3ccccc3)C2C1=O (stereo not given)	0.0993	0.628	0.162	0.528	1.14	-0.314	0.767	-0.119	1.08	-0.377 (inactive)
COc1ccc(CCNC(=O)[C@@]2(Sc3ccc(C)cc3)CC(=O)N(C3CCCCC3)[C@@H]2c2ccc(CO)cc2I)cc1	0.949	1.21	0.28	0.151	0.884	0.535	-0.0279	0.569	0.396	0.645 (inactive)
O=C1NC(=O)C2C1C=CC(C(O)C(c1ccccc1)c1ccccc1)N2Nc1ccc(Cl)cc1Cl (stereo not given)	-0.138	1.15	0.682	0.852	0.896	-0.301	-0.815	-0.0329	0.587	0.231 (inactive)

Compound	composite z-score [1]	composite z-score [2]	composite z-score [3]	composite z-score [4]	composite z-score [5]	composite z-score [6]	z-score [7]	composite z-score [8]	composite z-score [9]	z-score [10]
C=CC[C@]1(C(=O)N2CCCCC2)N=C(c2ccc(OCCCO)cc2)O[C@H]1c1ccccc1	2.2	1.19	0.702	0.928	1.3	-0.165	1.48	-0.395	0.676	-0.728 (inactive)
C=C/C=C/[C@H]1C(=C)CN([C@@H](Cc2ccccc2)C(=O)OC)[C@@H]1[C@H](O)Cc1ccccc1	-0.677	-0.748	-0.526	-0.108	0.174	-0.348	0.0936	-0.426	0.0321	-0.494 (inactive)
CN1C(=O)C2C=CC(C(O)c3ccccc3)N(Nc3ccccc3)C2C1=O (stereo not given)	0.75	0.717	0.61	-0.022	-1.07	-1.39	-0.419	-0.279	0.537	-0.315 (inactive)
CN(C)CCCNC(=O)[C@@]1(C)c2ccccc2C(=O)N(Cc2cc(F)cc(C(F)(F)F)c2)[C@H]1c1ccc(CO)cc1	-0.731	-0.358	0.63	-0.0121	-0.673	-0.67	-0.202	-0.91	0.397	-0.0378 (inactive)
C=C[C@H](COC(C)=O)N(C(=O)OC(C)(C)C)S(=O)(=O)c1ccc(Br)cc1	1.7	0.851	0.461	-0.296	0.867	0.433	0.671	0.65	0.233	-1.57 (inactive)
CCCC=C(CCC)[C@@H](NS(=O)(=O)c1cccs1)c1ccc(C(=O)OC)cc1	1.16	1.17	0.496	1.02	0.825	-0.186	-2.96	-0.3	1.17	0.917 (inactive)
COc1ccc([C@H]2OC[C@@H]3CC4(CC=CC4)C(=O)N32)cc1	-0.648	0.828	0.282	-0.163	1.4	0.848	-0.661	1.35	-0.284	-0.573 (inactive)
COc1ccc([Si](C)(C)[C@@H]2[C@@H](CC(=O)N3Cc4ccccc4C[C@H]3CO)O[C@]3(C(=O)N(C)c4c(Br)cc(C)cc43)[C@H]2C)cc1	0.333	1.13	0.341	0.76	1.35	1.65	0.595	1.56	1.03	-0.178 (inactive)
COCCOC(=O)N1C(=O)[C@@]2(c3cc(C#Cc4ccc(OC)cc4)ccc31)[C@H](C(=O)N1CCCCCCC1)[C@H]1C(=O)O[C@H](c3ccccc3)[C@H](c3ccccc3)N1[C@@H]2c1ccc(OCCO)cc1	0.885	0.94	0.409	0.905	1.58	2.1	-0.951	1.36	1.32	-2.56 (inactive)
COC(=O)[C@@]1(Cc2ccc(OC)cc2)[C@H]2c3cc(C(=O)N(C)C)n(CCN4CNCC4=O)c3C[C@H]2CN1C(=O)c1ccccc1	0.492	0.803	0.598	0.151	-0.589	-0.294	1	-0.44	0.459	2.82 (inactive)
[N-]=[N+]=Nc1ccccc1C[C@@]1(C(=O)NCCN2CCOCC2)N=C(c2ccc(OCCCO)cc2)O[C@@H]1c1ccccc1	0.76	1.26	0.85	1.03	1.3	1.19	0.662	0.7	0.823	-1.7 (inactive)
CCOC1=C2C(CN(S(=O)(=O)c3ccc(C)cc3)C2c2ccc(C)cc2)C2C(=O)N(c3ccccc3)C(=O)C2C1 (stereo not given)	0.727	1.15	0.553	0.783	0.475	0.301	-0.368	0.535	0.4	1.09 (inactive)
CCOc1cc(C(O)C2C=CC3C(=O)N(c4ccccc4)C(=O)C3N2Nc2ccccc2)ccc1O (stereo not given)	1.3	1.19	1.54	0.896	0.608	-0.106	-0.0767	-0.231	0.471	-1.15 (inactive)
CCCCCN1CC=CC23O[C@@H]4/C=C\CCCOC(=O)C4[C@H]2C(=O)N(C(CO)C(C)C)[C@@H]3C1=O (stereo not given in full)	-0.208	-0.376	-0.295	-0.796	0.0945	-0.603	-0.46	0.418	0.869	0.451 (inactive)
C[C@@H]1ON(c2cccc(C(=O)OC(C)(C)C)c2)[C@H](c2ccc(Br)cc2)[C@H]1C(=O)N1C(=O)OC[C@H]1Cc1ccccc1	0.556	0.77	0.306	0.937	1.21	0.735	1.63	0.766	0.106	-0.68 (inactive)
COc1ccc([Si](C)(C)[C@H]2[C@H](CCn3cc([C@H](O)c4ccccc4)nn3)O[C@@]3(C(=O)N(Cc4cccc(N5CCOC5=O)c4)c4ccccc43)[C@@H]2C)cc1	0.0694	0.679	0.0871	0.401	1.28	0.669	0.711	0.892	0.22	0.387 (inactive)
